Source: PubChem
TDP1 cell CPT: qHTS for Inhibitors of human tyrosyl-DNA phosphodiesterase 1 (TDP1): qHTS in cells in presence of CPT; chicken DT40 Tdp1-/-;hTDP1 cells + 20 nM CPT, ATP luminescence, 48 h; Potency, µM (doses to about 46.2 µM), most hits filed as inhibitors; actives 12% (n = 420,000); AID 686979, 2013; note: nearly all actives have a fitted effect of over 55% in size
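Chicken DT40 Tdp1-/- cells complemented with human TDP1, 400 cells/well, exposed to compounds plus 20 nM camptothecin for at least 48 h at 37 C; viability read as ATP content by CellTiter-Glo luminescence.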
RORgamma inh: qHTS for inhibitors of ROR gamma transcriptional activity; actives 5.4% (n = 310,000); Drosophila S2 Gal4-RORgamma UAS-luciferase reporter, 20 h; Potency, µM (doses to about 53.6 µM), usual class: inhibitors; AID 2551, 2010; note: nearly all actives have a fitted effect of over 60% in size
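Using a luciferase readout, inhibitors were identified by reduced reporter activity in Drosophila cells coexpressing a copper-inducible Gal4–ROR gamma fusion and UAS-driven Photinus luciferase, incubated 20 hr after 700 uM copper sulfate.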
Gal4-VP16 FLuc: VP16 counterscreen qHTS for inhibitors of ROR gamma transcriptional activity; Drosophila S2 Gal4-VP16 UAS-luciferase, luminescence, 20 h; Potency, µM (titrated, usually from 53.6 µM), actives largely listed as inhibitors; actives 3.5% (n = 310,000);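 note: Gal4-VP16 expression switched on by copper sulfate through the metallothionein promoter; nearly all actives have a fitted effect of over 50% in size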
ELG1 DNA repair: qHTS screen for small molecules that inhibit ELG1-dependent DNA repair in human embryonic kidney (HEK293T) cells expressing luciferase-tagged ELG1. Potency, µM (doses to about 46.1 µM), hits mostly inhibitors. actives 2.3% (n = 330,000). HEK293T ELG1-luciferase reporter, luminescence, 16 h; DNA damage induced by 5-fluorouridine. AID 504467, 2011; note: nearly all actives have a fitted effect of over 55% in size
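Cells (2,000 per well) received 5-fluorouridine plus test compound or DMSO and were incubated 16 hr at 37 °C, 5% CO2. Luciferase activity was read by luminescence 30 min after ONE-Glo addition; signal suppression marked inhibition of damage-induced ELG1 function.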
ALOX12 inh: Primary qHTS assay for inhibitors of human arachidonate 12S-lipoxygenase (ALOX12): Round 2. AID 1671190, 2021. actives 1.1% (n = 580,000). purified 12hLO, xylenol orange hydroperoxide absorbance. Potency, µM (doses to about 108 µM), hits mostly inhibitors. Polyunsaturated fatty acid lipoxygenase ALOX12 (Homo sapiens), P18054
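Hydroperoxide product was detected by ferrous iron/xylenol orange as the 573 to 405 nm absorbance ratio. Arachidonic acid at 40 uM (final) was turned over for 30 min at room temperature by 150 nM human 12hLO, pH 7.0 Hepes buffer, after 15 min compound preincubation.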
DT40 TDP1 no CPT: qHTS for Inhibitors of human tyrosyl-DNA phosphodiesterase 1 (TDP1): qHTS in cells in absence of CPT; DT40 Tdp1-/- hTDP1 cells, no CPT, ATP luminescence, 48 h; actives 15% (n = 420,000); Potency, µM (highest dose often 46.2 µM), usual class: inhibitors; note: nearly all actives have a fitted effect of over 55% in size
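Stably hTDP1-transfected Tdp1-null chicken DT40 cells were treated with library compounds minus camptothecin and grown for at least 48 hr at 37 °C, after which cellular ATP was quantified by luminescence.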
ELG1 FLuc counter: qHTS screen for small molecules that inhibit ELG1-dependent DNA repair: Hit Confirmation in Cell-Based Luciferin Assay; actives 3% (n = 350); shares compounds with ELG1 DNA repair; Potency, µM (highest dose often 46.1 µM), hits mostly inhibitors; AID 624247, 2012; cell-free firefly luciferase luminescence counter-screen, ViewLux
ELG1-Luc inh: HTS assay for small molecules that inhibit ELG1-dependent DNA repair in human embryonic kidney (HEK293T) cells expressing luciferase-tagged ELG1: Hit Confirmation; HEK293T ELG1-luciferase levels, luminescence; cells co-treated with 5-fluorouridine; AID 624248, 2012; actives 68% (n = 670); Potency, µM (series often up to 46.1 µM), usual class: inhibitors; shares compounds with ELG1 DNA repair; note: nearly all actives have a fitted effect of over 55% in size
Target sequence (Q96QE3 whole entry, looked up): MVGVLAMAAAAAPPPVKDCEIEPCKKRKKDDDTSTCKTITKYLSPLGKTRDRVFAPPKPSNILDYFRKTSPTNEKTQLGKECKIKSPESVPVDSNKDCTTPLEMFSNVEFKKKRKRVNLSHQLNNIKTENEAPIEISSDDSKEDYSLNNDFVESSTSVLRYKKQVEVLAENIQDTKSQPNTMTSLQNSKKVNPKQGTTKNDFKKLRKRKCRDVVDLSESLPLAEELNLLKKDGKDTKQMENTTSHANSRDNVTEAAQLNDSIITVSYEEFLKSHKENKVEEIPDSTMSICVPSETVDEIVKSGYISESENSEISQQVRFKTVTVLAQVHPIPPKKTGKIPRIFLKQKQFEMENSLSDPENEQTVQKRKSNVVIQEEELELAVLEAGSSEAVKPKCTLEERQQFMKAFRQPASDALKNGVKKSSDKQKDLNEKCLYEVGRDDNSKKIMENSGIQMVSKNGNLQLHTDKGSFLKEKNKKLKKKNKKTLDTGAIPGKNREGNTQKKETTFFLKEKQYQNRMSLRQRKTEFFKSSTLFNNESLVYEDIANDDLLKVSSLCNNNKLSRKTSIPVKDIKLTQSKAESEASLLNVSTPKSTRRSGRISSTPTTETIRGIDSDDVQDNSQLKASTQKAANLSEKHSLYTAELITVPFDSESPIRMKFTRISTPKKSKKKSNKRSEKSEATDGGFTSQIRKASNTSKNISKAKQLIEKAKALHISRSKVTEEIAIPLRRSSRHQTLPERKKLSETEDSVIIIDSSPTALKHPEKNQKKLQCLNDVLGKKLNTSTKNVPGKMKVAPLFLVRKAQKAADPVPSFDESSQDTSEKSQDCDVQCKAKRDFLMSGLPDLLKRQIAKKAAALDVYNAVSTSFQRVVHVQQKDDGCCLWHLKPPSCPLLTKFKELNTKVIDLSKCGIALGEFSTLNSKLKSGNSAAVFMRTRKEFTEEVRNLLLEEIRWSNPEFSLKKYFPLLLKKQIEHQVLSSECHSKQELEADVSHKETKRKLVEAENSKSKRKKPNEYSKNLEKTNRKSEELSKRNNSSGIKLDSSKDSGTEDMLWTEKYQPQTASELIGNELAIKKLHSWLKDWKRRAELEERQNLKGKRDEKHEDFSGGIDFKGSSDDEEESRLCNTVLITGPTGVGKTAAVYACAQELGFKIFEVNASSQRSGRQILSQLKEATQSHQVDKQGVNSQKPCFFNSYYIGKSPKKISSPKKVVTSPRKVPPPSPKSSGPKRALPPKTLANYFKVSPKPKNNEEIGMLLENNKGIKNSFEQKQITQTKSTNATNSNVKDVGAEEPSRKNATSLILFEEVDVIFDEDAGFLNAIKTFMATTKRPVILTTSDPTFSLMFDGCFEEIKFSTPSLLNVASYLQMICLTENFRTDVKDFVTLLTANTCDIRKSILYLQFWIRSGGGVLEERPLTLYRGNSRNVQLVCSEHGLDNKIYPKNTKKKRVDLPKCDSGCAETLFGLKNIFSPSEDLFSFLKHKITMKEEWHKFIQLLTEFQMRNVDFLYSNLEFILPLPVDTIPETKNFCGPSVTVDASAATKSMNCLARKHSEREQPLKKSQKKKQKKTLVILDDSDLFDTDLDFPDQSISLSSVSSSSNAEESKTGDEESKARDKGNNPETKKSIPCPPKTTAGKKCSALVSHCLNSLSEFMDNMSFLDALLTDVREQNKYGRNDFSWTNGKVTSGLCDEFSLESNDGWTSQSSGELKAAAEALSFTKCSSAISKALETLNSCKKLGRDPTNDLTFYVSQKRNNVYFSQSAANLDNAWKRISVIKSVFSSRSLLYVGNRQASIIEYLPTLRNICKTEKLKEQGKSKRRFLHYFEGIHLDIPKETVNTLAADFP
ELG1-Luc MMS: confirmation of human ELG1 repair inhibitors, MMS stimulated; shares compounds with ELG1 DNA repair; HEK293T luciferase-tagged ELG1 level, MMS stimulated; Potency, µM (highest dose often 46.1 µM), hits mostly inhibitors; actives 53% (n = 670); note: nearly all actives have a fitted effect of over 60% in size
ELG1 5FU viab: qHTS screen for small molecules that inhibit ELG1-dependent DNA repair: Hit Confirmation with 5FU Viability; shares compounds with ELG1 DNA repair; cell viability with 5-FU, ELG1-dependent repair; Potency, µM (series often up to 46.1 µM), actives largely listed as cytotoxic; 670 tested, under 10 active; AID 624250, 2012;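 note: ELG1-luc HEK293T cells cotreated with 5-fluorouridine at 10 µM final; viability measured 16 h after compound addition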
ELG1 MMS cell: qHTS screen for small molecules that inhibit ELG1-dependent DNA repair: Hit Confirmation with MMS Viability. shares compounds with ELG1 DNA repair. Cell viability with MMS, ELG1-dependent DNA repair. Potency, µM (doses to about 46.1 µM), usual class: cytotoxic. actives 33% (n = 670). AID 624251, 2012;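 note: ELG1-luc HEK293T cells co-treated with 10 µM MMS; viability read 16 h after compound addition; nearly all actives have a fitted effect of over 60% in size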
Cell viab unstim: qHTS screen for small molecules that inhibit ELG1-dependent DNA repair: Hit Confirmation with Unstimulated Viability Assay | shares compounds with ELG1 DNA repair | cell viability counter-screen, unstimulated, luminescence | Potency, µM (series often up to 45.9 µM), most hits filed as cytotoxic | actives 8% (n = 900);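 note: compound exposure lasted 16 hours before reading; nearly all actives have a fitted effect of over 55% in size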
FLuc biochem: qHTS screen for small molecules that inhibit ELG1-dependent DNA repair: Hit Confirmation in Biochemical Luciferin Assay; shares compounds with ELG1 DNA repair; purified firefly luciferase, luminescence counter-screen; Potency, µM (top dose mostly 57.5 µM), actives largely listed as inhibitors; actives 10% (n = 350); AID 624253, 2012
A number is an active result; n = inactive; u = inconclusive; x = not tested or not shown; [ ] = another dose, or the depositor's remark. This is a sample that favours compounds with a hit; in the whole collection about 15% have one here. Calls come from the whole dose curve; as a rule, active = well fitted curve in the direction sought with a large enough effect; inconclusive = small, poorly fitted or top-dose-only effect, or another doubt; inactive = no such curve, though single readings can be large; an effect the other way counts as inactive or inconclusive.

SMILES | TDP1 cell CPT | RORgamma inh | Gal4-VP16 FLuc | ELG1 DNA repair | ALOX12 inh | DT40 TDP1 no CPT | ELG1 FLuc counter | ELG1-Luc inh | ELG1-Luc MMS | ELG1 5FU viab | ELG1 MMS cell | Cell viab unstim | FLuc biochem
N#Cc1ccc(C(=O)N2CCN3C(=O)N(Cc4ccccc4)C(=O)[C@H]3C2)cc1 | x | x | x | x | n | x | x | x | x | x | x | x | x
CCC/C(=N\N=C(/CCC)c1ccccc1)c1ccccc1 | x | x | x | x | n | x | x | x | x | x | x | x | x
CCOC(=O)c1c(C)c(C(=O)Nc2ccc3c(c2)OCO3)c(C)n1C | n | u | n | n | n | n | x | x | x | x | x | x | x
O=C1c2cccc(OCc3ccc(F)cc3)c2CCN1Cc1ccccc1 | u | u | u | u | n | u | x | u | 4.4µM | n | 6.3µM | u | x
Cc1ccc(NC(=S)N(Cc2cccs2)Cc2cc3cccc(C)c3[nH]c2=O)cc1 | 21µM | n | n | u | n | 12µM | x | 4.4µM | u | u | n | n | x
Nc1ncnc2c1c(I)cn2C1OC(CO)C(O)C1O (stereo not drawn) | 0.49µM | 5.6µM | 4µM | x | n | 0.28µM | u | 0.4µM | 1µM | n | u | n | n
CNC(=O)C1CC(=O)N(CCc2ccc(OC)c(OC)c2)C(=Nc2ccc(F)cc2)S1 (stereo not drawn) | n | n | n | n | n | u | x | x | x | x | x | x | x
COc1ccc(C(CNc2nc(-c3cccnc3)nc3ccccc23)N(C)C)cc1 (stereo not drawn) | u | n | n | n | n | u | n | 18µM | u | u | n | n | n
Cc1ccc(-c2nnc(CSc3nnc(COc4ccccc4)n3-c3ccccc3)o2)cc1 | u | u | n | u | n | u | x | x | x | x | x | x | x
Cc1ccc(CNC(=O)c2oc3ccc(S(=O)(=O)N4CCC5(CC4)OCCO5)cc3c2C)cc1 | n | n | n[0.365 µM] | 0.82µM | n | u | u | 3.5µM | 14µM | u | 22µM | u | n
O=C(NC[C@H]1COCc2nc3cc(F)ccc3n21)c1ccc(Cl)cc1 | x | x | x | x | n | x | x | x | x | x | x | x | x
C(=C\c1nc2ccccc2s1)/c1ccc2c(c1)OCO2 | u | x | x | x | x | 11µM | 20µM | x | x | x | x | n | 0.18µM
